The panel holds about 83,000 compounds, 20% with a hit somewhere; the sample as a whole holds those more often.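 Values shown are percent growth following 48 h exposure of cells in 96-well plates to a single concentration of compound; below 10 was considered active.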 Active and inactive are the calls of the source.
Tested on: OVCAR-3 ovarian
Experiment: NCI-60 one-dose screen, 48 h (100 = growth as untreated, 0 = no growth, -100 = all killed)
Conditions: 10 µM unless noted

Row | Compound | growth
1 | Cc1ccc2c(c1)c(Sc1ccc(C(=O)NO)cc1)c1n2CN(C)CC1 | -7.94% (active)
2 | O=C1NC(=S)S/C1=C\c1cccc([N+](=O)[O-])c1 | 100% (inactive)
3 | CCCN(CCC)c1ccc(/C=C/c2ccc3cc(OCC)ccc3n2)cc1 | 132% (inactive)
4 | Clc1ccc(C2=NN(c3ccccc3)[C@H](c3cn(-c4ccccc4)nc3-c3ccccc3)C2)cc1 | 113% (inactive)
5 | COc1cc(C(=O)/C=C/c2c(-c3cccs3)nc3sccn23)cc(OC)c1OC | -19.1% (active)
6 | CCOC(=O)C1=C(C)N2C(=NC3=C(CCCC/C3=C\c3cc(OC)c(OC)c(OC)c3)C2c2cc(OC)c(OC)c(OC)c2)S1 (centres undefined) | 64.5% (inactive)
7 | CN1CCN(c2nc(-c3ccncc3)nc3sc4c(c23)CCCCCC4)CC1 | 93.5% (inactive)
8 | COc1ccc(-n2ncc3c4nc(OC)c(S(=O)(=O)c5ccccc5)cc4ccc32)cc1 | 77.2% (inactive)
9 | COc1ccc(C2CC(c3cc(OC)c(OC)c(OC)c3)=NN2c2ccc(S(N)(=O)=O)cc2)cc1 (centres undefined) | 77.5% (inactive)
10 | Cc1nn(CC(=O)O)c2c1C(=O)CC(C)(C)C2 | 110% (inactive)
11 | O=C1C(Br)=C(c2ccccc2)C(=O)C(Br)=C1c1ccccc1 | 110% (inactive)
12 | Cc1ccc(C)c2c1sc1nc3nc4sc5ccccc5n4c(=N)c3c(=O)n12 | 89.4% (inactive)
13 | Nc1cc(Br)c(-c2nnc(CCC(=O)c3nc4ccccc4[nH]3)o2)c(Br)c1 | 49.1% (inactive)
14 | COc1ccc(Nc2nc(NCCNc3ccnc4cc(Cl)ccc34)nc(N3CCOCC3)n2)cc1 | 73.4% (inactive)
15 | Cc1nc2cc(Nc3nc(N4CCOCC4)nc(N4CCN(C)CC4)n3)ccc2n1Cc1ccccc1 | 115% (inactive)
16 | COc1ccc(-c2nc3sc(C)cn3c2/C=C/C(=O)c2cc(OC)c(OC)c(OC)c2)cc1 | 41.7% (inactive)
17 | O=[N+]([O-])c1ccc(O)c2ncccc12 | 11.1% (inactive)

Row | Compound | growth
18 | CC1(C)N=C(N)N=C(N)N1c1cccc(/C=C/C=C/c2cccc([N+](=O)[O-])c2)c1 | 30.1% (inactive)
19 | O=c1nc(NO)[nH]c(=O)n1Cc1ccccc1 | 120% (inactive)
20 | C[C@@H](Oc1cc(-c2cnn(C3CC4(CCNCC4)C3)c2)cnc1N)c1c(F)ccc(Cl)c1Cl | 44.4% (inactive)
21 | C=CC(=O)N1CC2(CC(n3nc(-c4ccc(Oc5ccccc5)cc4)c4c(N)ncnc43)C2)C1 | 30.9% (inactive)
22 | COc1ccc(OC)c(C2C(C#N)=C(N)Oc3cc(O)ccc32)c1 (centres undefined) | 111% (inactive)
23 | CC(C)(C)[Si](C)(C)OC1[C@@H](O[Si](C)(C)C(C)(C)C)[C@@H](CNC(=O)NC(=O)C(F)(F)F)O[C@H]1n1cnc2c(NC(=O)Nc3ccccc3)ncnc21 (some centres undefined) | -54.1% (active)
24 | Nc1nc(N)c(N=Nc2c(Br)cc(S(N)(=O)=O)cc2Br)c(N)n1 | 73.1% (inactive)
25 | O=C(NCc1cccnc1)c1ccc([N+](=O)[O-])o1 | -4.71% (active)
26 | Cn1c(=O)c2c(-c3ccccc3F)n(-c3ccc4c(c3)OCO4)cc2n(C)c1=O | 114% (inactive)
27 | Nc1nc2c(s1)CCc1c-2c(Br)n(Cc2ccccc2)c1Br | 52.5% (inactive)
28 | CN1CCc2c(c3ccccc3c3ccccc23)C1 | 63.7% (inactive)
29 | COc1cccc(C2C3=C(COC3=O)N(CCO)c3cc4c(cc32)CCC4)c1 (centres undefined) | -46% (active)
30 | O=C(Nc1ccc(F)cc1)c1ccc(C(=O)Nc2ccc(F)cc2)cc1 | 109% (inactive)
31 | Cc1cc(O)cc2c1[C@H]1CC[C@]3(C)[C@@H](O)CC[C@H]3[C@@H]1C=C2 | 108% (inactive)
32 | C[C@@H](Oc1cc(-c2cnn(C3CC4(CCCNC4)C3)c2)cnc1N)c1c(Cl)ccc(F)c1Cl (some centres undefined) | 52% (inactive)
33 | Clc1ccc(Nc2nc(Nc3ccccc3)nc(Nc3ccc(-c4cc(-c5ccc(Cl)cc5)on4)cc3)n2)cc1 | 71.6% (inactive)
34 | Cc1nc(-c2ccccc2)cc2c(O)c(C(=O)N/N=C/Cc3ccccc3)[nH]c(=O)c12 | 116% (inactive)
